The structures appear in SMILES notation. Records with an inconclusive call do not appear. Entries that show only a call come without a potency. Unmarked numbers belong to inactive results. Active and inactive are the calls of the source. Calls come from the whole dose curve; as a rule, active = well fitted inhibition curve with a large enough effect; inconclusive = small, poorly fitted or top-dose-only effect; inactive = flat fitted curve, though single readings scatter. *1 amine or outer side, *2 acyl side, *3 side chain or, on linkers, in order; H or OH if unused. Where a SMILES comes first, the peptide text is derived from it. [ ]: non-standard residue; d: D form. X4 = CC(C)=CCc1cc(C(O)C(N[*:1])C(=O)[*:2])ccc1O; dPhe(4-Cl) = N[C@H](Cc1ccc(Cl)cc1)C(=O)O; d2Nal = N[C@H](Cc1ccc2ccccc2c1)C(=O)O; dCit = NC(=O)NCCC[C@@H](N)C(=O)O; d3Pal = N[C@H](Cc1cccnc1)C(=O)O
Potency is the fitted concentration of half-maximal effect.

This experiment in a line: P-glycoprotein substrates identified in KB-8-5-11 adenocarcinoma cell line, qHTS therapeutic library screen (AID 1346987). Note: nearly all actives have a fitted effect of over 65% in size. The conditions noted are these: KB-8-5-11 (P-gp overexpressing) viability, CellTiter-Glo, 72 h; series mostly up to 44.5 µM. The gist of the method:
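Steps: plate 500 KB-8-5-11 cells/well in DMEM + 10% FCS (colchicine removed); pin compounds in dose-response; incubate 72 h, 37 degree C, 5% CO2; add CellTiter-Glo, 5 min; read luminescence.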
Regarding `C[C@@H]1CCC2C(C)(C)[C@H](O)CC[C@]2(C)[C@@]12Cc1c(O)cc3c(c1O2)CN([C@@H](CCC(=O)O)C(=O)O)C3=O` (some centres undefined), the Potency entry is “inactive”. For the compound `CO[C@H]1/C=C\O[C@@]2(C)Oc3c(C)c(O)c4c(O)c(c5c(nc6cc(C)ccn65)c4c3C2=O)NC(=O)/C(C)=C\C=C/[C@H](C)[C@H](O)[C@@H](C)[C@@H](O)[C@@H](C)[C@H](OC(C)=O)[C@@H]1C`, the Potency entry was “inactive”. Take `C=C1C(=O)O[C@H]2[C@H]1CC/C(C)=C/CC[C@@]1(C)O[C@@H]21`: the Potency result was “inactive”. Consider `CN=C(N)NCCCCC/C=C(/C)CC(C)C1OC(=O)C(C)C(O)/C=C/C(C)C(O)CC(O)C(C)C(O)CCC(C)C(O)CC2(O)OC(CC(OC(=O)CC(=O)O)CC(O)CC(O)C(C)C(O)/C(C)=C/CCC1C)CC(O)C2O` (centres undefined), for which the outcome was “inactive [at 9.29 µM]”. In the case of `CCc1cccc(CC)c1NC(=O)c1nn(C)c2c1CCc1cnc(Nc3ccc(C(=O)NC4CCN(C)CC4)cc3OC(F)(F)F)nc1-2`, the Potency was 3.55 µM (active).

For `Cc1ccccc1C#Cc1ccc(CCC(=O)O)cc1`, the Potency result is “inactive”. Turning to `C/C=C(/COC(=O)/C(C)=C/C)C(=O)OC(CC)c1ccc(OC)c(OC)c1` (centres undefined), the Potency entry was “inactive”.

As to `COC1C(CO)OC(n2cnc3c(=O)[nH]cnc32)C1O` (centres undefined), the Potency entry was “inactive”. Consider `O=C1OCC(c2ccccc2)=C1Cc1ccccc1`, for which the Potency entry was “inactive”. Take `CC(=O)N[C@H](Cc1ccc2ccccc2c1)C(=O)N[C@H](Cc1ccc(Cl)cc1)C(=O)N[C@H](Cc1cccnc1)C(=O)N[C@@H](CO)C(=O)N[C@@H](Cc1ccc(O)cc1)C(=O)N[C@H](CCCNC(N)=O)C(=O)N[C@@H](CC(C)C)C(=O)N[C@@H](CCCN=C(N)N)C(=O)N1CCC[C@H]1C(=O)N[C@H](C)C(N)=O` (Ac-[d2Nal][dPhe(4-Cl)][d3Pal]SY[dCit]LRP[dA]-NH2): the Potency entry was “inactive”. On the same count and under the same terms, next, `CCOCCn1nc(CC)c2nc(N3CCC(C(=O)O)CC3)nc(Nc3cc(C)ccn3)c21`: “inactive”. In the case of `O=S(=O)(Nc1ccccn1)c1ccc(N=Cc2c(O)[nH]c3ccc4ncsc4c23)cc1`, the outcome is “inactive [at 9.29 µM]”. As for `CC(Oc1ccc2[nH]nc(/C=C/c3cnn(CCO)c3)c2c1)c1c(Cl)cncc1Cl` (centres undefined), the Potency is 1.03 µM (active). On to `CC(C)C[C@H](CC(=O)NO)C(=O)N[C@@H](Cc1ccc2ccccc2c1)C(=O)N[C@@H](C)C(=O)NCCN`, for which the Potency result was “inactive”.

Regarding `Nc1ccc(-c2cccc3c(=O)cc(N4CCOCC4)oc23)cc1`, the Potency was 6.51 µM (active).

Turning to `CCCNc1ccc2ncc(-c3ccc4[nH]ncc4c3)n2n1`, the Potency was 3.66 µM (active). On to `C[C@@H]1O[C@@H](O[C@@H]2[C@@H](O)[C@@H](O[C@]3(CO)O[C@H](CO)[C@@H](O)[C@@H]3OC(=O)/C=C/c3ccc(O)cc3)O[C@H](CO)[C@H]2OC(=O)/C=C/c2ccc(O)cc2)[C@H](O)[C@H](O)[C@H]1O[C@@H]1O[C@@H](C)[C@H](O[C@@H]2OC[C@](O)(CO)[C@H]2O)[C@@H](O)[C@H]1O`, for which the activity change, negative = cytotoxicity was 9.01% [at 9.29 µM]. With `CC(C)/C=C1\NC(=O)C(C(C)C)n2c1nc1c(c2=O)C=CC=CO1` (centres undefined), the Potency entry was “inactive”.

As to `CNC(=O)c1ccccc1Nc1nc(Nc2ccc3c(c2OC)CCC[C@@H](N2CCN(CCO)CC2)C3)ncc1Cl`, the Potency was 10.3 µM (active). In the case of `CC1=CC(=O)[C@H]2C(C)(C)CCC[C@]2(C)[C@@]1(O)CO`, the Potency entry is “inactive”. Consider `C[C@H](O)[C@H](O)/C=C/c1cccc(O)c1CO`, for which the Potency result was “inactive”.

In the case of `COC(=O)c1ccccc1O[C@@H]1O[C@H](CO)[C@@H](O)[C@H](O)[C@H]1O[C@@H]1O[C@@H](C)[C@H](O)[C@@H](O)[C@H]1O`, the Potency result was “inactive”. In the case of `OCC(CO[C@@H]1O[C@H](CO)[C@@H](O)[C@H](O)[C@H]1O)c1ccc2c(c1)OCO2` (some centres undefined), the Potency result was “inactive”. On to `C=C[C@H]1[C@H](O[C@@H]2O[C@H](CO)[C@@H](O)[C@H](O)[C@H]2O)OC=C(C(=O)OC)[C@H]1C/C=C(/C=O)[C@@H]1C(C(=O)OC)=CO[C@@H](O[C@@H]2O[C@H](CO)[C@@H](O)[C@H](O)[C@H]2O)[C@@H]1C=C`, for which the Potency entry was “inactive”. Take `CC1=C(CCC(C)CC(=O)O)[C@@]2(C)CCCC(C)(C)C2CC1=O` (some centres undefined): the Potency entry is “inactive”.

For `C/C1=C\[C@H]2OC(=O)[C@@H](C)[C@@H]2CC/C(C(=O)O)=C/CC1`, the Potency entry is “inactive”.

As to `COc1cc2c(cc1OC)-c1[nH]nc(Nc3cccc(F)c3)c1C2`, the Potency is 0.092 µM (active).

`O=C(/C=C\n1cnc(-c2cc(C(F)(F)F)cc(C(F)(F)F)c2)n1)N1CC(F)(F)C1`: the Potency is 0.461 µM (active). With `CC(C)=CCc1cc(C(O)C2NC(=O)CNC(=O)C(Cc3c[nH]c4ccccc34)NC(=O)C3CCCN3C(=O)CNC(=O)C(C(C)C)NC(=O)CNC2=O)ccc1O` (centres undefined) (cyclo(G[X4]GVGPW); configuration not given here), the activity change, negative = cytotoxicity was -0.495% [at 9.29 µM]. As to `CC(C)[C@@H]1C(=O)N(S(C)(=O)=O)[C@@H]2CCN(C(=O)/C=C/CN3CCCCC3)[C@H]21`, the Potency entry was “inactive”.

As for `CC1=C(C(=O)O)/C(=C\CO[C@@H]2O[C@H](CO)[C@@H](O)[C@H](O)[C@H]2O)C(OC(=O)/C=C/c2ccc(O)cc2)C1` (some centres undefined), the Potency entry is “inactive”. As for `CC(C)c1cc(CNc2nc(Nc3cc(C4CC4)[nH]n3)cc(N3CCN(C)CC3)n2)on1`, the Potency is 5.8 µM (active).

For the compound `COc1cc(O)c2c(c1)C1=C[C@H](O)[C@@H](O)C[C@]1(C)OC2=O`, the Potency result is “inactive”. Turning to `O=C(COc1cccc2c(=O)[nH]ccc12)c1ccccc1`, the Potency entry was “inactive”. As for `Cc1cc(O)cc(O[C@@H]2O[C@H](CO)[C@@H](O)[C@H](O)[C@H]2O)c1`, the Potency entry is “inactive”. Regarding `CC12CCC(OC3OC(CO)C(O)C(OC4OC(CO)C(O)C(O)C4O)C3O)CC1CCC1C2CCC2(C)/C(=C3/COC(=O)C3)CCC12O` (centres undefined), the Potency result is “inactive”. In the case of `CC1CCC2C(C(=O)O)=COC(O[C@@H]3O[C@H](CO)[C@@H](O)[C@H](O)[C@H]3O)C12` (some centres undefined), the Potency entry was “inactive”.

Take `CC1OC(OCC2OC(OC3CCC4(C)C(CCC5(C)C4CC=C4C6CC(C)(C)CCC6(C(=O)OC6OC(CO)C(O)C(O)C6O)CCC45C)C3(C)CO)C(O)C(O)C2O)C(O)C(O)C1O` (centres undefined): the outcome is “inactive [at 9.29 µM]”. Regarding `C[C@@H]1[C@H]2[C@H](O[C@@H]3O[C@H](CO)[C@@H](O)[C@H](O)[C@H]3O)OC=C(C(=O)O)[C@H]2C[C@@H]1O`, the Potency entry was “inactive”.

The record behind these values is PubChem BioAssay (NCATS).
